Source: paper doi:10.1101/2024.03.05.583629

Target: pT7_6His-AlfaTag-ZIF268 (human, UniProt P18146 335-423)
Test: PADIT-seq
Settings: dsDNA, one strand shown

In order of rising binding signal:
1. CTCGAGGATATCAAGATCTGGCCTCGGCTTTTTAGTGGGAACCTCTAGCTAGCCGACTCACTATAGGGATAATCGCCCTGAGCAAAGACC  0.00131 ± 0.0904 log2FC
2. CTCGAGGATATCAAGATCTGGCCTCGGCCGCCCATCCGGAACCTCTAGCTAGCCGACTCACTATAGGGATAATCGCCCTGAGCAAAGACC  0.00306 ± 0.0965 log2FC
3. CTCGAGGATATCAAGATCTGGCCTCGGCCTTTTATGCGGAACCTCTAGCTAGCCGACTCACTATAGGGATAATCGCCCTGAGCAAAGACC  0.00428 ± 0.0795 log2FC
4. CTCGAGGATATCAAGATCTGGCCTCGGCCATCCACGCGGAACCTCTAGCTAGCCGACTCACTATAGGGATAATCGCCCTGAGCAAAGACC  0.00839 ± 0.0869 log2FC
5. CTCGAGGATATCAAGATCTGGCCTCGGCGAATTAAAAGGAACCTCTAGCTAGCCGACTCACTATAGGGATAATCGCCCTGAGCAAAGACC  0.0118 ± 0.0724 log2FC
6. CTCGAGGATATCAAGATCTGGCCTCGGCCAAGTAAAAGGAACCTCTAGCTAGCCGACTCACTATAGGGATAATCGCCCTGAGCAAAGACC  0.0157 ± 0.107 log2FC
7. CTCGAGGATATCAAGATCTGGCCTCGGCCTTTTAGAGGGAACCTCTAGCTAGCCGACTCACTATAGGGATAATCGCCCTGAGCAAAGACC  0.0179 ± 0.0928 log2FC
8. CTCGAGGATATCAAGATCTGGCCTCGGCCGCCCAATGGGAACCTCTAGCTAGCCGACTCACTATAGGGATAATCGCCCTGAGCAAAGACC  0.0226 ± 0.0907 log2FC
9. CTCGAGGATATCAAGATCTGGCCTCGGCTAGCTAAAAGGAACCTCTAGCTAGCCGACTCACTATAGGGATAATCGCCCTGAGCAAAGACC  0.0229 ± 0.123 log2FC
10. CTCGAGGATATCAAGATCTGGCCTCGGCACACCACGCGGAACCTCTAGCTAGCCGACTCACTATAGGGATAATCGCCCTGAGCAAAGACC  0.0231 ± 0.103 log2FC
11. CTCGAGGATATCAAGATCTGGCCTCGGCGGAGTAAAAGGAACCTCTAGCTAGCCGACTCACTATAGGGATAATCGCCCTGAGCAAAGACC  0.0307 ± 0.0975 log2FC
12. CTCGAGGATATCAAGATCTGGCCTCGGCCGCCCATGCGGAACCTCTAGCTAGCCGACTCACTATAGGGATAATCGCCCTGAGCAAAGACC  0.0314 ± 0.091 log2FC
13. CTCGAGGATATCAAGATCTGGCCTCGGCATCCTAAAAGGAACCTCTAGCTAGCCGACTCACTATAGGGATAATCGCCCTGAGCAAAGACC  0.0323 ± 0.0965 log2FC
14. CTCGAGGATATCAAGATCTGGCCTCGGCGCGTGGCATGGAACCTCTAGCTAGCCGACTCACTATAGGGATAATCGCCCTGAGCAAAGACC  0.0324 ± 0.101 log2FC
15. CTCGAGGATATCAAGATCTGGCCTCGGCCTATGGGCGGGAACCTCTAGCTAGCCGACTCACTATAGGGATAATCGCCCTGAGCAAAGACC  0.0355 ± 0.0969 log2FC
16. CTCGAGGATATCAAGATCTGGCCTCGGCCTTTTACGCGGAACCTCTAGCTAGCCGACTCACTATAGGGATAATCGCCCTGAGCAAAGACC  0.0363 ± 0.0782 log2FC
17. CTCGAGGATATCAAGATCTGGCCTCGGCTCTATAAAAGGAACCTCTAGCTAGCCGACTCACTATAGGGATAATCGCCCTGAGCAAAGACC  0.0429 ± 0.0922 log2FC
18. CTCGAGGATATCAAGATCTGGCCTCGGCAGTGTAAAAGGAACCTCTAGCTAGCCGACTCACTATAGGGATAATCGCCCTGAGCAAAGACC  0.045 ± 0.0778 log2FC
19. CTCGAGGATATCAAGATCTGGCCTCGGCGTTTTAGGCGGAACCTCTAGCTAGCCGACTCACTATAGGGATAATCGCCCTGAGCAAAGACC  0.0528 ± 0.123 log2FC
20. CTCGAGGATATCAAGATCTGGCCTCGGCGTTTTAACAGGAACCTCTAGCTAGCCGACTCACTATAGGGATAATCGCCCTGAGCAAAGACC  0.0535 ± 0.0797 log2FC
21. CTCGAGGATATCAAGATCTGGCCTCGGCGAATGGGCGGGAACCTCTAGCTAGCCGACTCACTATAGGGATAATCGCCCTGAGCAAAGACC  0.0552 ± 0.0878 log2FC
22. CTCGAGGATATCAAGATCTGGCCTCGGCGTTTTACGGGGAACCTCTAGCTAGCCGACTCACTATAGGGATAATCGCCCTGAGCAAAGACC  0.0617 ± 0.0868 log2FC
23. CTCGAGGATATCAAGATCTGGCCTCGGCCGCTTGCGCGGAACCTCTAGCTAGCCGACTCACTATAGGGATAATCGCCCTGAGCAAAGACC  0.0632 ± 0.103 log2FC
24. CTCGAGGATATCAAGATCTGGCCTCGGCATTTTAGGGGGAACCTCTAGCTAGCCGACTCACTATAGGGATAATCGCCCTGAGCAAAGACC  0.0683 ± 0.108 log2FC
25. CTCGAGGATATCAAGATCTGGCCTCGGCATTTTACGGGGAACCTCTAGCTAGCCGACTCACTATAGGGATAATCGCCCTGAGCAAAGACC  0.0766 ± 0.0939 log2FC
26. CTCGAGGATATCAAGATCTGGCCTCGGCGCGTGGAATGGAACCTCTAGCTAGCCGACTCACTATAGGGATAATCGCCCTGAGCAAAGACC  0.0778 ± 0.106 log2FC
27. CTCGAGGATATCAAGATCTGGCCTCGGCATTTGGGCGGGAACCTCTAGCTAGCCGACTCACTATAGGGATAATCGCCCTGAGCAAAGACC  0.125 ± 0.0899 log2FC
28. CTCGAGGATATCAAGATCTGGCCTCGGCATTTTACGTGGAACCTCTAGCTAGCCGACTCACTATAGGGATAATCGCCCTGAGCAAAGACC  0.139 ± 0.0815 log2FC
29. CTCGAGGATATCAAGATCTGGCCTCGGCTTTTTAGAGGGAACCTCTAGCTAGCCGACTCACTATAGGGATAATCGCCCTGAGCAAAGACC  0.141 ± 0.108 log2FC
30. CTCGAGGATATCAAGATCTGGCCTCGGCGCGGGCGCGGGAACCTCTAGCTAGCCGACTCACTATAGGGATAATCGCCCTGAGCAAAGACC  0.156 ± 0.102 log2FC
31. CTCGAGGATATCAAGATCTGGCCTCGGCCGCCGACGCGGAACCTCTAGCTAGCCGACTCACTATAGGGATAATCGCCCTGAGCAAAGACC  0.21 ± 0.115 log2FC
32. CTCGAGGATATCAAGATCTGGCCTCGGCCGCCCACTGGGAACCTCTAGCTAGCCGACTCACTATAGGGATAATCGCCCTGAGCAAAGACC  0.278 ± 0.104 log2FC
33. CTCGAGGATATCAAGATCTGGCCTCGGCGCGCAGGCGGGAACCTCTAGCTAGCCGACTCACTATAGGGATAATCGCCCTGAGCAAAGACC  0.339 ± 0.0965 log2FC
34. CTCGAGGATATCAAGATCTGGCCTCGGCATCCCACGCGGAACCTCTAGCTAGCCGACTCACTATAGGGATAATCGCCCTGAGCAAAGACC  0.41 ± 0.087 log2FC
35. CTCGAGGATATCAAGATCTGGCCTCGGCGCGTGGTAAGGAACCTCTAGCTAGCCGACTCACTATAGGGATAATCGCCCTGAGCAAAGACC  0.49 ± 0.0946 log2FC
36. CTCGAGGATATCAAGATCTGGCCTCGGCCGCCCACTTGGAACCTCTAGCTAGCCGACTCACTATAGGGATAATCGCCCTGAGCAAAGACC  0.543 ± 0.104 log2FC
37. CTCGAGGATATCAAGATCTGGCCTCGGCAGCCCACGCGGAACCTCTAGCTAGCCGACTCACTATAGGGATAATCGCCCTGAGCAAAGACC  0.806 ± 0.0795 log2FC
38. CTCGAGGATATCAAGATCTGGCCTCGGCTTGTGGGCGGGAACCTCTAGCTAGCCGACTCACTATAGGGATAATCGCCCTGAGCAAAGACC  2.19 ± 0.0788 log2FC
39. CTCGAGGATATCAAGATCTGGCCTCGGCGCGGGGGCGGGAACCTCTAGCTAGCCGACTCACTATAGGGATAATCGCCCTGAGCAAAGACC  3.63 ± 0.0947 log2FC
